Records with an inconclusive call do not appear. A number with no mark means an inactive call. Calls of active or inactive are those of the source. Calls follow the shape of the dose curve; as a rule, active = well fitted cell-killing curve with a large enough effect; inconclusive = small, poorly fitted or top-dose-only effect, or effect the other way; inactive = no such curve, though single readings can be large or run the other way.
Potency is read from the fitted curve at half-maximal effect.

A short description of the assay: Quantitative High-Throughput drug screen in 47 multiple myeloma cell lines against the NCATS MIPE library collection: KMS28BM_JCRB cell viability assay (AID 1919874). Also: nearly all actives have a fitted effect of over 35% in size. The following applies: CellTiter-Glo ATP, 48 h; series mostly up to 45.8 µM; viability, % of control: at the top concentration. The method in brief:
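500 cells/well per myeloma line exposed to pinned MIPE 4.0 compounds for 48 h at 37 °C, 5% CO2. Viability read as ATP by CellTiter-Glo luminescence, normalised to DMSO-only (100%) and media-only (0%) wells.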
On the technique in general: Cellular ATP, detected with luciferase, serves as a proxy for viable cell number.
For the compound `CCCCn1c(=O)n(Cc2ccccc2F)c(=O)c2[nH]c(Cc3ccc(NC(C)=O)cc3)nc21`, the “viability, % of control” value was 77.7%.

With `CC1(C)OC2CC3C4CC(F)C5=CC(=O)C=CC5(C)C4C(O)CC3(C)[C@]2(C(=O)CO)O1` (some centres undefined), the “viability, % of control” value is 110%.

Turning to `Cc1ccc(C2=Nc3ccc(Cl)cc3OC2)cc1`, the “viability, % of control” value is 122%.

As to `COc1ccc(CCN(C)CCCOc2ccc(S(=O)(=O)c3[nH]c4ccccc4c3C(C)C)cc2)cc1OC`, the Potency is 13.2 µM (active).

For the compound `CC(C)(O)CC(=O)NCCn1ccc2ncnc(Nc3ccc(Oc4cccc(C(F)(F)F)c4)c(Cl)c3)c21`, the Potency was 26.4 µM (active).

Take `CC(C)CNc1ccnc(NCc2csc(-c3ccccc3)n2)n1`: the Potency is 16.6 µM (active).

Take `N#Cc1c(N(CC(=O)O)CC(=O)O)sc(C(=O)O)c1CC(=O)O`: the “viability, % of control” value was 113%.

Regarding `CN(C)CC[C@H](CSc1ccccc1)Nc1ccc(S(=O)(=O)NC(=O)c2ccc(N3CCN(Cc4ccccc4-c4ccc(Cl)cc4)CC3)cc2)cc1[N+](=O)[O-]`, the Potency was 1.87 µM (active).

In the case of `CN1CCc2c(n(Cc3ccc(C(=O)NO)cc3)c3ccccc23)C1`, the Potency is 18.7 µM (active).

In the case of `CCNC(=O)c1noc(-c2cc(C(C)C)c(O)cc2O)c1-c1ccc(CN2CCOCC2)cc1`, the Potency was 0.0332 µM (active).

As for `Cc1ccc(NC(=O)c2cccc(N(C)C)c2)cc1NC(=O)c1ccc(O)cc1`, the Potency is 5.26 µM (active).

With `N[C@@H](CC(=O)N1CCn2c(nnc2C(F)(F)F)C1)Cc1cc(F)c(F)cc1F`, the Potency is 4.69 µM (active).

Turning to `Cc1ccc(S(=O)(=O)OCC(=O)Nc2ccc(C(=O)O)c(O)c2)cc1`, the “viability, % of control” value was 102%.

As for `Cc1nc2c([nH]1)CCN(C(=O)c1ccc(NC(=O)c3ccccc3-c3ccccc3)cc1)c1ccccc1-2`, the “viability, % of control” value is 91.9%.

The values are drawn from PubChem BioAssay (NCATS).
